Source: PubChem BioAssay (several laboratories)
Hits are enriched below; roughly 2.9% of the tested compounds scored in any of these assays.
KLK7 zymogen act – proKLK7 zymogen activators, primary screen, biochemical, fluorescence intensity; Kallikrein-7 (Homo sapiens), P49862; purified proKLK7, EDANS-DABCYL substrate fluorescence; 100% is mature enzyme control, 0% vehicle; activation, % at 7 µM; 370,000 compounds, 0.9% hits;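 active = activation above the mean of all tested compounds plus 3 SD, computed per campaign excluding outliers beyond control limits, cut at about 13% in these data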
Target sequence (P49862 whole entry, looked up): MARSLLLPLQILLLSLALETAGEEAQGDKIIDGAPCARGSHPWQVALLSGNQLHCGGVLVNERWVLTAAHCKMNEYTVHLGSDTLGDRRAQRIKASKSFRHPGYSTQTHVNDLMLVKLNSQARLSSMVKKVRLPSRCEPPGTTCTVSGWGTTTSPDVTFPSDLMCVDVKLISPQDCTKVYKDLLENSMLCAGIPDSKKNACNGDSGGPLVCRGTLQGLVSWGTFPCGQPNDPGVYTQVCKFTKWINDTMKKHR
SMARCA2 activ – SMARCA2 (BRM) function activators, primary screen, cell-based, luminescence, high throughput; MG213 cells, MMTV-luciferase reporter, dexamethasone, overnight; activation, % at 9.1 µM; 370,000 compounds, 1% hits; in the data active = activation above about 7.8%;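 note: 0% = vehicle wells and 100% = reference activator wells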
GAA850 FXN act – FXN promoter activators, primary screen, cell-based, luciferase luminescence, HEK293 lucGAA850 | HEK293 lucGAA850 FXN promoter luciferase reporter, 24 h; percent of 10 µM SAHA response | activation, % at 6 µM | 360,000 compounds, 0.56% hits;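 active = activation above the average of all compounds screened plus 3 SD, cutoff fixed separately per campaign, cut at about 7.5% in these data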;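 note: 0% = DMSO wells and 100% = 10 µM SAHA wells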
FAS TE block – FAS thioesterase domain inhibitors, primary screen, biochemical, fluorescence intensity, uHTS | Fatty acid synthase (Homo sapiens), P49327 | inhibition, % at 15 µM | recombinant FAS-TE, OMFH fluorogenic substrate, fluorescence endpoint | 360,000 compounds, 0.67% hits;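 active = compounds whose normalised, plate-corrected inhibition of enzyme fluorescence in the single-dose primary screen is 50% or more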;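 note: 0% = DMSO with enzyme and 100% = substrate without enzyme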
FAS-TE conf – FAS thioesterase domain inhibitors, confirmation, biochemical, fluorescence intensity, single concentration; shares compounds with FAS TE block; recombinant FAS-TE, OMFH fluorogenic substrate; inhibition, % at 15 µM; 2,300 compounds, 45% hits; AID 624325, 2012;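 active = compounds inhibiting the enzyme by at least 50% at 15 µM in any one of the replicates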;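 note: 0% = enzyme with DMSO only and 100% = wells lacking enzyme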
SMARCA2 act conf – SMARCA2 (BRM) function activators, confirmation, cell-based, luminescence, triplicate; activation, % at 9.1 µM; 3,500 compounds, 30% hits; MG213 cells, MMTV-luciferase with dexamethasone, overnight; MG213 cells expressing E1A, Rb sequestered; DMSO wells 0%, reference activator 100%; shares compounds with SMARCA2 activ;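 active = activation above its plate's cutoff, the mean activation of tested wells plus 3 SD, cut at about 7.9% in these data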
VP16 Luc act – GAL4-VP16 luciferase reporter activation, counter-screen for SMARCA2 (BRM) activator project, cell-based, pG5luc, luminescence, high throughput; shares compounds with SMARCA2 activ; HEK293 GAL4-VP16 pG5luc reporter; scaled: DMSO wells 0%, SAHA wells 100%; activation, % at 9.1 µM; 3,500 compounds, 41% hits;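 active = activation above the solvent-only control well mean plus 3 SD, averaged across control plates, cut at about 5.2% in these data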
Active calls of the source: *; / = not tested or not shown.

SMILES | KLK7 zymogen act | SMARCA2 activ | GAA850 FXN act | FAS TE block | SMARCA2 act conf | VP16 Luc act | others
COc1ccc([N+](=O)[O-])cc1N=Cc1c(O)n(CCc2ccccc2)c(=O)n(C(C)C)c1=O | -1 | -3 | 4 | 72* | / | / | FAS-TE conf=-3
NC(N)=Nc1ccc2[nH]c3c(c2c1)C[C@@]1(O)[C@H]2Cc4ccc(O)c5c4[C@@]1(CCN2CC1CC1)[C@H]3O5 | / | / | 11* | 4 | / | /
CN/C=C(/Cl)P(=O)(OC(C)C)OC(C)C | 0 | 8.0* | 0 | -4 | 4 | -1
O=[N+]([O-])/C=C/c1c(Cl)cccc1Cl | 0 | -4 | 9.0* | -4 | / | /
CCCC1(CCC)C(=O)NC(=NCc2ccccc2)NC1=O | 0 | 1 | 2 | -8 | / | /
O=P(N[C@@H](c1ccccc1)[C@@H]1C[C@H]1CO)(c1ccccc1)c1ccccc1 | 0 | 0 | -2 | -11 | / | /
Cn1c(CN2CCN(C(=O)COc3ccccc3)CC2)nc2cc([N+](=O)[O-])ccc21 | 0 | -1 | 0 | 5 | / | /
O=[N+]([O-])c1c(Cl)c(Cl)c(Cl)c(Cl)c1Cl | 0 | -4 | 0 | 16 | / | /
CC1=CC2/C=C(\C)CCC(O)C(O)/C=C/C(=O)C23C(=O)NC(CC(C)C)C3C1C (stereo unspecified) | / | / | -8 | 0 | / | /
CCSC(=O)N1CCCCCC1 | 0 | 7.8* | -1 | -7 | / | /
COc1ccc(-c2nc3ccccc3c(=O)o2)cc1 | 0 | 9.8* | 1 | 4 | 8.7* | 7.4*
O=C(NC(=S)N1C[C@H]2C[C@H](C1)c1cccc(=O)n1C2)c1ccc(Cl)cc1Cl | 1 | 0 | -1 | -8 | / | /
Clc1ccc(N2CCN(Cc3ccccc3Cl)CC2)cc1 | 0 | 8.2* | 0 | 22 | 1 | 1
CN(C)[C@@H]1C(=O)C(C(N)=O)=C(O)[C@@]2(O)C(=O)C3=C(O)c4c(O)cccc4[C@@](C)(O)C3C[C@@H]12 (stereo partly specified) | -1 | -1 | 19* | -3 | / | /
O=c1[nH]c(=S)[nH]c(O)c1N=Nc1ccc(SC(F)F)cc1 | -1 | 11* | 1 | 0 | 12* | 10.0*
O=c1[nH]c(=S)[nH]c(O)c1N=Nc1ccc(S(=O)(=O)N2CCc3ccccc32)cc1 | 0 | 14* | 2 | 24 | 11* | -1
NC(Cc1ccccc1)c1csc(Nc2ccccn2)n1 (stereo unspecified) | 0 | 13* | 2 | -6 | 8.2* | 0
CCCCCCC(=O)N/N=C/c1c(O)n(CCc2ccccc2)c(=O)[nH]c1=O | 0 | 8.7* | -2 | 17 | 0 | 0
C#C[C@]1(O)CCC2C3C(CC[C@@]21C)[C@@]1(C)CC[C@@H](O)CC1=C[C@H]3O (stereo partly specified) | 1 | -2 | 0 | -5 | / | /
c1ccc(C2(N3CCCCC3)CCCCC2)cc1 | 0 | -1 | 2 | 0 | / | /
Cn1cc(C=C(C#N)C#N)c2ccccc21 | -1 | -2 | 0 | 63* | / | / | FAS-TE conf=-20
Fc1cccc(F)c1-c1nc(-c2ccc(Cl)cc2)no1 | 0 | 8.2* | 5 | 27 | 13* | 3
C=CCn1c(=O)c(C=Nc2cccc([N+](=O)[O-])c2)c(O)n(CCCC)c1=O | 0 | 2 | 3 | 42 | / | /
CC1CCN(CC(=O)c2ccc3c(c2)OCCO3)CC1 | 0 | 8.0* | 7 | -3 | 7 | 9.6*
O=C1CCCC2C3CCCN4CCCC(CN12)C34 (stereo unspecified) | -1 | 1 | 2 | -10 | / | /
N=c1sc2c(n1Cc1ccccc1)CCCC2 | 0 | -1 | 2 | -16 | / | /
Cn1cc(C(=O)NP(=O)(N2CCOCC2)N2CCOCC2)c2ccccc21 | 0 | -1 | 1 | -7 | / | /
